Results: PubChem BioAssay AID2596 (National Center for Advancing Translational Sciences (NCATS), 2010)
Inconclusive results are not listed. Calls of active or inactive are those of the source. Calls follow the shape of the dose curve; as a rule, active = well fitted inhibition curve with a large enough effect; inconclusive = small, poorly fitted or top-dose-only effect, or effect the other way; inactive = flat fitted curve, though single readings scatter.

target: Lysosomal acid glucosylceramidase (Homo sapiens) (UniProt P04062); experiment: qHTS Assay for Inhibitors and Activators of N370S glucocerebrosidase as a Potential Chaperone Treatment of Gaucher Disease: Purified N370S Glucocerebrosidase Cleavage of Glucosylceramide; conditions: purified N370S GCase; series mostly up to 77.6 µM
Sequence (P04062 whole entry N409S): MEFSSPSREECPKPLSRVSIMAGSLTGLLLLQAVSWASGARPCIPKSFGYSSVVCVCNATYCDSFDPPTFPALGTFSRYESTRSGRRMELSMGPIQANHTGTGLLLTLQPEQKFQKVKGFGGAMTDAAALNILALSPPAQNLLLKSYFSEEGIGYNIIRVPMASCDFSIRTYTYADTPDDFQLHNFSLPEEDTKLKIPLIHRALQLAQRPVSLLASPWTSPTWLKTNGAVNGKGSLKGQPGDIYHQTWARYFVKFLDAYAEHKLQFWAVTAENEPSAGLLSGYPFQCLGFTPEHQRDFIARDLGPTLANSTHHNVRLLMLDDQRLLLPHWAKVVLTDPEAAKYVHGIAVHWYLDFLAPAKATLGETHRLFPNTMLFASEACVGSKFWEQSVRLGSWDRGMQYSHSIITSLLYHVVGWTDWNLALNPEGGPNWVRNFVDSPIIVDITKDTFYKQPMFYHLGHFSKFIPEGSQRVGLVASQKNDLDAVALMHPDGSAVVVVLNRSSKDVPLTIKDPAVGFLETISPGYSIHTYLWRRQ
Description: NIH Chemical Genomics Center [NCGC]
NIH Molecular Libraries Probe Production Centers Network [MLPCN]
Assay Submitter (PI): Wei Zheng
Glucocerebrosidase (GC) catalyzes the hydrolysis of beta-glucocerebroside to glucose and ceramide in lysosomes. Mutations in the glucocerebrosidase gene result in Gaucher disease, an autosomal recessive lysosomal storage disorder. Many of the mutations encountered in patients with Gaucher disease are missense alterations that may cause misfolding, decreased stability and/or mistrafficking of this lysosomal protein. […] These inhibitors include iminosugar analogs and three non-iminosugar inhibitors identified from a previous HTS of 62,000 compounds with the wild type recombinant enzyme. However, the enhancement of enzyme activity by the chaperone action of an enzyme inhibitor must be balanced against the direct inhibition of the enzyme. An enzyme activator could also function as a chaperone by binding to the enzyme and helping to correct its misfolding and mistrafficking. While activators for GC have not yet been identified, they may have better therapeutic potential than inhibitors. Therefore the discovery and development of chemical activators may provide a new strategy for the chaperone therapy.
We have optimized a new assay using N370S mutant GC derived from the spleen of a Gaucher patient. […] In addition, the MLPCN compound library has expanded, which increases the chance of finding new and better probes.
This assay characterizes compound activity using purified, mutant enzyme cleavage of the native substrate for the enzyme instead of mutant enzyme from tissue homogenate. Compound activity differences may be due to the absence of endogenous cofactors found in tissue homogenate as well as inherent differences in enzyme stability and catalytic activity using the difference substrates.
NCGC Assay Protocol Summary:
This is an enzyme assay using glucosylceramide from soy (Avanti Polar Lipids Catalog #: 131304P) as the substrate and recombinant human glucocerebrosidase as the enzyme preparation. Upon hydrolysis of the substrate, the glucose product can be detected using the Amplex Red Glucose Oxidase Assay Kit (Invitrogen catalog #: A22189). The product of this reaction can be read with a fluorescence plate reader with an excitation at 573 nm and an emission at 610 nm. Data were normalized to the controls for basal activity (without enzyme) and 100% activity (with enzyme). The AC50 values were determined from concentration-response data modeled with the standard Hill equation.
Assay buffer for enzyme reaction: 50 mM citric acid (titrated with potassium phosphate to pH 5.9), 0.01% Tween-20 (pH 5.9 is an optimal condition for this enzyme assay)
Assay buffer for Amplex Red reaction: Tris-HCl, pH 7.5
1536-well assay protocol for the glucocerebrosidase assay:
(1) Add 2 ul/well glucocerebrosidase enzyme solution (5 nM final)
(2) Add 23 nL compounds in DMSO solution. The final titration was 0.7 nM to 77 uM.
(3) Add 1 ul of glucosylceramide solution (50 uM final)
(4) Incubate at 37C for 40 min
(5) Add 2 ul tris-HCl buffer with Amplex Red reagents
(6) Incubate 45 min at room temperature.
(7) Detect the assay plate in a ViewLux plate reader (PerkinElmer) with Ex=573 nm and Em=610nm.
Keywords: Glucocerebrosidase, beta-glucosidase, Gaucher Disease, pharmacological chaperone, chaperone therapy, high throughput screening, glucocerebrosidase inhibitor, MLSMR, MLSCN, NIH Roadmap, qHTS and NCGC

Potency, inactive:
Cc1cc(C)n2ncc(C(=O)Nc3ccc(Cl)c(Cl)c3)c2n1
Cc1cc(C)n2ncc(C(=O)Nc3cccc(O)c3)c2n1
O=S(=O)(c1ccc(Cl)cc1)N1CCN(c2nc(-c3cccs3)nc3ccccc23)CC1
CCCNC(=O)COC(=O)c1ccccc1OCC(=O)Nc1ccc(Br)cc1
COc1ccc(-c2nc(N3CCN(S(=O)(=O)c4ccc(F)cc4)CC3)c3ccccc3n2)cc1
O=S(=O)(c1ccc(F)cc1)N1CCN(c2nc(-c3ccccc3)nc3cc(Cl)ccc23)CC1
COc1cccc(S(=O)(=O)N2CCN(c3nc(-c4cccs4)nc4ccccc34)CC2)c1
CCC(=O)OCCNc1nc(-c2ccccc2)nc2ccccc12
O=C(CSc1nccc(-c2cccs2)n1)Nc1cccc(Cl)c1
COc1ccc(-c2nc(N3CCN(S(=O)(=O)c4ccccc4)CC3)c3ccccc3n2)cc1
c1ccc2c(NCC3CCCO3)nc(N3CCOCC3)nc2c1 (configuration not stated)
CSc1ccc(NC(=O)Nc2cc(C)ccn2)cc1
O=S(=O)(c1ccc(F)cc1)N1CCN(c2nc(-c3ccc(F)cc3)nc3cc(Cl)ccc23)CC1
O=S(=O)(c1ccc2c(c1)OCCO2)N1CCN(c2nc(-c3ccccc3)nc3ccccc23)CC1
N=c1c2c(-c3ccccc3)c(-c3ccccc3)n(Cc3ccco3)c2ncn1CCCn1ccnc1
COc1ccc(S(=O)(=O)N2CCN(c3nc(-c4cccs4)nc4ccccc34)CC2)cc1
COc1cccc(CN(C)c2nc(-c3cccs3)nc3ccccc23)c1
O=S(=O)(c1ccc2ccccc2c1)N1CCN(c2nc(-c3cccs3)nc3ccccc23)CC1
COc1ccccc1C(=O)COC(=O)c1ccccc1OCC(=O)Nc1ccc(SC(F)F)cc1
Cc1ccccc1S(=O)(=O)N1CCN(c2nc(-c3cccs3)nc3ccccc23)CC1
O=S(=O)(c1cccc(C(F)(F)F)c1)N1CCN(c2nc(-c3cccs3)nc3cc(Cl)ccc23)CC1
Cc1cccc(/C=N/NC(=O)NC23CC4CC(CC(C4)C2)C3)n1
